Results: PubChem BioAssay
The source made the active and inactive calls. Unless noted, no stated cut-off is given here; in the data, active means inhibition above about 80%; inactive means the rest.

How the values were obtained:
[1] = growth inhibition, single agent or in combination, cell-based, chromothripsis tumors, cisplatin or BGB combos (AID 1671449); conditions: LFS_MB_P medulloblastoma cells;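 further: cells exposed for 96 hours; 0% = vehicle DMSO and 100% = killing by high DMSO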
[2] = growth inhibition, single agent and combos, cell-based, chromothripsis tumors, cisplatin or BGB combos (AID 1671450); conditions: HDN33 neuroblastoma cells, stronger effect = higher value;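 further: cells exposed to compound for four days; 0% = vehicle DMSO and 100% = cell killing by high DMSO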
[3] = growth inhibition, single agents and combos, ICB984, cell-based, cisplatin or BGB combos, synergistic combos for chromothripsis tumors (AID 1671451; call rule not given here;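 further: cells exposed for 96 hours before readout; 0% = vehicle DMSO and 100% = killing by high DMSO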); conditions: ICB984 medulloblastoma cells, drug combinations, stronger effect = higher value
[4] = growth inhibition, single agents and combos, LFS_MB_1R, cell-based, cisplatin or BGB combos, synergistic combos for chromothripsis tumors (AID 1671452); conditions: LFS_MB_1R medulloblastoma cells, stronger effect = higher value;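 further: cells exposed for 96 hours before readout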
[5] = growth inhibition, single agents and combos, HTB85, cell-based, BGB or cisplatin IC20 combos, synergistic combos for chromothripsis tumors (AID 1671453); conditions: HTB85 osteosarcoma cells, drug combinations, stronger effect = higher value;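 further: cells exposed for 96 hours before readout; 0% = vehicle DMSO and 100% = high DMSO killing control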
[6] = growth inhibition, single agents and combos, CRL2098, cell-based, BGB or cisplatin IC20 combos, synergistic combos for chromothripsis tumors (AID 1671454); conditions: CRL2098 osteosarcoma cells, drug combinations, stronger effect = higher value;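 further: cells exposed for 96 h before readout; 0% = vehicle DMSO and 100% = killing by high DMSO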
[7] = growth inhibition, single agents and combos, HD-MB03, cell-based, BGB or cisplatin IC20 combos, synergistic combos for chromothripsis tumors (AID 1671455; in the data active means inhibition above about 83%;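 further: 0% = vehicle DMSO and 100% = high DMSO as cytotoxic control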); conditions: HD-MB03 medulloblastoma cells, stronger effect = higher value
[8] = growth inhibition, single agents and combos, UWB1.289, cell-based, BGB or cisplatin combos, synergistic combos for chromothripsis tumors (AID 1671456); conditions: UWB1.289 ovarian carcinoma cells, stronger effect = higher value;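 further: cells exposed to compound for four days; 0% = vehicle DMSO and 100% = killing by high DMSO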
[9] = growth inhibition, single agents and combos, LFS_MB_2R, cell-based, cisplatin combos, synergistic combos for chromothripsis tumors (AID 1671457); conditions: LFS_MB_2R medulloblastoma cells, stronger effect = higher value;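 further: cells exposed to compound for four days before readout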
[10] = growth inhibition, MDA-MB-436, cell-based, BGB or cisplatin combos, synergistic combos for chromothripsis tumors (AID 1671458; call rule not given here;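 further: cells exposed for 96 hours; 0% = vehicle DMSO and 100% = killing by high DMSO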); conditions: MDA-MB-436 breast carcinoma growth inhibition, drug combinations, stronger effect = higher value
[11] = UWB1.289_BRCA1 ovarian cancer growth, cell-based, BGB or cisplatin combinations (AID 1671459); conditions: UWB1.289 BRCA1 ovarian carcinoma, drug combinations, stronger effect = higher value
[12] = drug combination toxicity in non-malignant astrocytes – cell-based, BGB or cisplatin IC20 combos, cytotoxicity control for chromothriptic childhood tumor combination screen (AID 1671460); conditions: Human astrocytes, viability inhibition, drug combinations, at 0.5 µM, stronger effect = higher value;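 further: cells exposed to compounds for 96 hours before viability readout; 0% = vehicle and 100% = killing control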
[13] = BT084 cell growth, single and combined drugs, ICGC_MB145, cisplatin and BGB IC40 combos (AID 1671461); conditions: BT084 medulloblastoma cells, drug combinations, stronger effect = higher value;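 further: cells exposed to drugs for 96 hours; 0% = vehicle DMSO and 100% = high DMSO full killing control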
[14] = RCMB18 cell growth, single agent and combined, cisplatin and BGB IC40 combos (AID 1671462); conditions: RCMB18 medulloblastoma cells, stronger effect = higher value;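 further: cells exposed to compound for four days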
[15] = CRL1545 cell growth, single agent and combined, cisplatin and BGB IC20 combos (AID 1671464); conditions: CRL1545 osteosarcoma cells, stronger effect = higher value;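 further: cells exposed to compound for 96 hours before readout; 0% = vehicle DMSO and 100% = high DMSO killing control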
[16] = measured here: combination with BGB IC40, at 0.05 µM
[17] = measured here: with BGB IC20 combination, at 0.5 µM
[18] = measured here: with cisplatin IC20 combination, at 0.5 µM
[19] = measured here: combination with cisplatin, at 0.5 µM
[20] = measured here: combination with cisplatin, at 5 µM

O=c1cc(-c2ccc(O)cc2)[nH]c(=S)[nH]1
inhibition ([1]; at 0.5 µM, stronger effect = higher value): 85.3% (active)
inhibition ([1]; measured here: combination with BGB IC20, at 0.005 µM): -1.36%
inhibition ([1]; measured here: combination with BGB IC40, at 0.005 µM): -7.24%
inhibition [1, 16]: -1.51%
inhibition ([1]; measured here: combination with cisplatin, at 0.5 µM, stronger effect = higher value): 79.3%
inhibition ([1]; measured here: combination with cisplatin, at 5 µM, stronger effect = higher value): 3.08%
inhibition ([2]; BGB combo, at 5 µM): -16.4%
inhibition ([2]; at 0.5 µM): -17.1% (inactive)
inhibition ([2]; cisplatin combo, at 5 µM): -30.3%
inhibition [2, 17]: -22.1%
inhibition [2, 18]: -12.8%
inhibition ([2]; single agent, at 5 µM): -27.7%
inhibition ([3]; BGB IC20 combo, at 0.005 µM): -9.88%
inhibition ([3]; BGB IC40 combo, at 0.005 µM): -25.6%
inhibition ([3]; BGB IC40 combo, at 0.05 µM): -24.8%
inhibition ([3]; at 0.5 µM): -27.2% (inactive)
inhibition ([3]; cisplatin combo, at 0.05 µM): -31.2%
inhibition ([3]; cisplatin combo, at 0.5 µM): -50.4%
inhibition ([3]; cisplatin combo, at 5 µM): -7.23%
inhibition ([3]; measured here: 5 uM single agent, at 5 µM): -15.4%
inhibition ([4]; at 0.5 µM): -1.38% (inactive)
inhibition [4, 16]: -3.87%
inhibition [4, 19]: -24.1%
inhibition [4, 20]: 1.81%
inhibition ([5]; at 0.5 µM): -22.5% (inactive)
inhibition ([5]; measured here: with BGB IC20, at 0.5 µM): -21.9%
inhibition ([5]; measured here: with BGB IC20, at 5 µM): -6.6%
inhibition ([5]; measured here: with cisplatin IC20, at 0.5 µM): -20.1%
inhibition ([5]; measured here: with cisplatin IC20, at 5 µM): 14%
inhibition ([5]; single agent, at 5 µM): -1.02%
inhibition ([6]; at 0.5 µM): -53% (inactive)
inhibition ([6]; measured here: combination with BGB at IC20, at 0.5 µM): -28.7%
inhibition ([6]; measured here: combination with cisplatin at IC20, at 0.5 µM): -91.5%
inhibition ([7]; at 0.5 µM): -13.4% (inactive)
inhibition ([7]; measured here: combo with BGB at IC20, at 0.5 µM): -10.4%
inhibition ([7]; measured here: combo with cisplatin at IC20, at 0.5 µM): -24.5%
inhibition ([8]; at 0.5 µM): -11.6% (inactive)
inhibition ([8]; measured here: inhibition with BGB combination, at 0.05 µM): -5.24%
inhibition ([8]; measured here: inhibition with cisplatin combination, at 0.05 µM): -19.2%
inhibition ([9]; at 0.5 µM): -8.7% (inactive)
inhibition [9, 19]: -16.1%
inhibition [9, 20]: -5.06%
inhibition ([10]; at 0.5 µM): -9.32% (inactive)
inhibition ([10]; measured here: BGB combination, at 0.5 µM): -13.5%
inhibition ([10]; measured here: BGB combination, at 5 µM): -8.05%
inhibition ([10]; measured here: cisplatin combination, at 0.5 µM): -15.9%
inhibition ([10]; measured here: cisplatin combination, at 5 µM): -5.07%
inhibition ([11]; BGB combination, concentration series, at 5 µM): -21.3%
inhibition ([11]; at 0.5 µM): -19.2% (inactive)
inhibition ([11]; cisplatin combination, concentration series, at 5 µM): 2.65%
inhibition [12]: -9.33% (inactive)
inhibition ([12]; measured here: combo with BGB IC20): -17.6%
inhibition ([12]; measured here: combo with cisplatin IC20): -15.4%
inhibition ([13]; at 0.5 µM): 6.07% (inactive)
inhibition ([13]; cisplatin combination, at 0.5 µM): -1.5%
inhibition ([13]; cisplatin combination, at 5 µM): -121%
inhibition ([13]; measured here: BGB IC40 combination 0.05 uM, at 0.05 µM): 27.5%
inhibition ([13]; single agent, at 5 µM): 15.9%
inhibition ([14]; at 0.5 µM): -1.5% (inactive)
inhibition ([14]; cisplatin combo, at 5 µM): -3.95%
inhibition ([14]; measured here: BGB IC40 combination, at 0.05 µM): -13.5%
inhibition [14, 19]: -10.5%
inhibition ([14]; single agent, at 5 µM): 21.7%
inhibition ([15]; at 0.5 µM): -18.8% (inactive)
inhibition [15, 17]: -19.4%
inhibition [15, 18]: -20.3%
inhibition ([15]; single agent, at 0.05 µM): 0.873%
inhibition ([15]; single agent, at 5 µM): -68.2%
